High-throughput results (PubChem)
Vif inh = inhibitors of HIV Vif. HEK293T cells, Vif self-association by quenched fluorescence, imaging, 24 h. inhibition, % at 7.49 µM. 340,000 tested, 0.35% active; in the data active = inhibition above about 50%, passing the limit was not always enough; inconclusive = no clear call, values can overlap the other calls; inactive = below about 31%
INS-1E GSIS act = primary screen for activators of insulin secretion dependent on glucose, INS-1E cells, GLuc reporter luminescence; INS-1E GLuc reporter insulin secretion, 2-3 h; activation, % at 16.6 µM; 370,000 tested, 0.61% active;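 active = lowest replicate activation of at least 40%, so every replicate reaches that level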;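 also: 0% = median of neutral control wells and 100% = median of IBMX positive control wells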
dFosB act-1 = activators of mouse delta FosB homodimer; P13346; purified delta FosB, TAMRA-CDK5 oligo fluorescence polarization; percent of positive-control signal above neutral wells; activation, % at 25 µM; 340,000 tested, 0.99% active;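 active = mean activation above about 17%, with every replicate also reaching it, limit read from the data, passing the limit was not always enough; inconclusive = only one of the two conditions met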
Bfl-1 A1 inh = inhibitors of the anti-apoptotic protein A1, read as caspase activation; caspase activation, % (concentration not given with the values); AID 2462; 330,000 tested, 0.066% active; MEF A1-2A-BIM cells, Caspase-Glo 3/7 luminescence, 3 h; percent of clofoctol response, vehicle zero;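 active = over half of replicate activation scores above 10%, or exactly half above 10 with the replicate mean above 10; inconclusive = replicate mean below 10 yet half the replicates above 10; inactive = over half of replicates below 10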
Neddyl block = cullin neddylation inhibition; AID 651699; 360,000 tested, 0.58% active; inhibition, % at 25 µM; TR-FRET cullin neddylation, biochemical; in the data active = inhibition above about 36%
Target sequence (P61081 whole entry, looked up): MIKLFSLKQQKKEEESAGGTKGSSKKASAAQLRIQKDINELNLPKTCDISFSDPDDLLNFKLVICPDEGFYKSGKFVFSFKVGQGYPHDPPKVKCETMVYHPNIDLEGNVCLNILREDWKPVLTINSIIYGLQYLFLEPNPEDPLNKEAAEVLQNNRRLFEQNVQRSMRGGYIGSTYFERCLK
Target sequence (Q13564 whole entry, looked up): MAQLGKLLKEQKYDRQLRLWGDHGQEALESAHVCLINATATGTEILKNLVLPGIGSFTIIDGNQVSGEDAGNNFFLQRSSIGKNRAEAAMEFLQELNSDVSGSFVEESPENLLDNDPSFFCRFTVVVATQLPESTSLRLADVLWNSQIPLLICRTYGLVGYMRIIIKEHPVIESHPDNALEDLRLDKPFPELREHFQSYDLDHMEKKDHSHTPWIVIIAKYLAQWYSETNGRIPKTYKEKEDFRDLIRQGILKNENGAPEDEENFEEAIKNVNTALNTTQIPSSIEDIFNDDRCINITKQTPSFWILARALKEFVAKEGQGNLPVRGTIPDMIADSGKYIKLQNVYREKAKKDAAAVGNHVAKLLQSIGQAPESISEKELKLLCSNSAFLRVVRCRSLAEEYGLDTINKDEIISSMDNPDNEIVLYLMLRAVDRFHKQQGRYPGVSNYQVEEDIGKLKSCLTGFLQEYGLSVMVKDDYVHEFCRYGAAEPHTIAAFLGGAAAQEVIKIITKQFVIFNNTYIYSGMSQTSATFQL
dFosB act-2 = enhances mouse delta FosB homodimer binding to DNA; activation, % at 24.9 µM; 2,400 tested, under 10 active; purified delta FosB, TAMRA-CDK5 oligo fluorescence polarization; normalised: neutral wells 0, positive control 100; shares compounds with dFosB act-1;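 active = highest replicate activation at or above 34% and every replicate reaching that threshold; inconclusive = meets only one of the two criteria; inactive = meets neither criterion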;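 also: higher polarization means more probe DNA bound by delta FosB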
An asterisk follows results filed as active; u = inconclusive; x = no result shown. Most compounds without a hit are left out; they make up all but 1.9% or so of the library.

SMILES | Vif inh | INS-1E GSIS act | dFosB act-1 | Bfl-1 A1 inh | Neddyl block | dFosB act-2
CCc1ccc(NC(=O)Cn2nnc(C(=O)NCCc3ccc(OC)c(OC)c3)c2N)cc1 | 0 | 6 | 83* | 0 | -7 | 1
C(=N\Nc1nc(Nc2ccccc2)nc(Nc2ccccc2)n1)/c1cccnc1 | -2 | -33 | 65* | 3 | -2 | 0
O=C(CSc1nnc(-c2ccco2)o1)Nc1cccc([N+](=O)[O-])c1 | 10 | 22 | 41* | 1 | 3 | -12
COc1ccc(Cn2nnnc2CN(CCCN2CCOCC2)Cc2cc3cc(OC)ccc3[nH]c2=O)cc1 | 2 | 4 | -5 | 0 | 35 | x
COc1ccc(-c2nc(Cc3ccc(Cl)cc3)no2)cc1OC | -4 | x | 50* | 0 | 14 | 0
C[C@H](CO)N1C[C@H](C)[C@H](CN(C)S(=O)(=O)c2cccs2)Oc2c(NC(=O)C3CC3)cccc2C1=O | x | 16 | x | x | x | x
C[C@@H](O)C#Cc1ccc2c(c1)O[C@H](CN(C)C(=O)C1CC1)[C@@H](C)CN([C@@H](C)CO)S2(=O)=O | x | 12 | x | x | x | x
C#CCOCCOCCOCCNc1nc(N2CCN(C(=O)C([C@@H](C)O)n3cc([C@@H](N)CCCCN)nn3)CC2)nc(N2CCN(C(=O)[C@H](CO)n3cc([C@@H](N)C(C)C)nn3)CC2)n1 (stereo partly drawn) | -3 | 2 | 31* | 0 | 16 | 1
O=C(COC(=O)c1ccc2c(c1)C(=O)N(c1cccc3ncccc13)C2=O)c1ccc(Cl)cc1 | 2 | -1 | 65* | 0 | -1 | 2
COc1cccc(NC(=O)Cn2nnc(C(=O)Nc3cc(Cl)ccc3OC)c2N)c1 | -4 | 13 | 38* | 0 | 15 | 4
C[C@H](CO)N1C[C@H](C)[C@@H](CN(C)C)Oc2ccc(NC(=O)NC3CCCCC3)cc2C1=O | x | -8 | x | x | x | x
O=C(COC(=O)Cc1ccc(Cl)cc1)NCc1ccc2c(c1)OCO2 | 0 | 2 | -2 | x | 15 | x
CN1C(=O)c2cc(NS(=O)(=O)c3cccc(F)c3)ccc2OC[C@H]2O[C@H](CC(=O)O)CC[C@H]21 | x | 10 | x | x | x | x
COc1cc(-c2ccc3oc(-c4ccsc4)cc(=O)c3c2)cc(OC)c1OC | -2 | 0 | 44* | 0 | 22 | -12
COc1ccc(-c2cc(C(=O)Nc3cc(S(=O)(=O)N4CCOCC4)ccc3N3CCOCC3)c3ccccc3n2)cc1 | -1 | -12 | 34* | 0 | -113 | 5
Nc1nnnn1/N=C/c1ccc(O)cc1 | 0 | x | -1 | -8 | 3 | x
O=C(Nc1ccccc1)c1cc(N2CCOCC2)nc2ccccc12 | -5 | x | -5 | 1 | 35 | x
C[C@@H]1CN([C@@H](C)CO)C(=O)c2cccc(NC(=O)c3ccc(-c4nccs4)cc3)c2O[C@H]1CN(C)Cc1ccncc1 | x | -14 | x | x | x | x
COCC#Cc1ccc2c(c1)O[C@@H](CN(C)C(=O)CN(C)C)[C@H](C)CN([C@@H](C)CO)S2(=O)=O | x | 10 | x | x | x | x
COc1ccc(-n2nnc3c(=O)n(CC(=O)N4CCCc5ccccc54)cnc32)cc1 | 3 | x | 35* | 1 | 0 | 3
NS(=O)(=O)c1ccc(CCNC(=O)c2ccc(NC3=NC4CS(=O)(=O)CC4S3)cc2)cc1 (stereo not drawn) | 2 | x | 18* | 0 | -9 | 5
CC(C)NC(=O)Nc1ccc2c(c1)C(=O)N([C@H](C)CO)C[C@@H](C)[C@@H](CN(C)CC1CCCCC1)O2 | x | 0 | x | x | x | x
Cc1nn(-c2cccc(Cl)c2)c(Cl)c1/C=N/NC(=O)c1cccnc1 | -3 | 9 | 23* | u | 0 | 0
O=C(C[C@H]1CC[C@@H]2[C@H](COC[C@H](O)CN2Cc2cccc(F)c2)O1)NCc1ccncc1 | x | 5 | x | x | x | x
CCCCn1c(N)c(N(CCC(C)C)C(=O)C2CC(=O)N(c3cccc(SC)c3)C2)c(=O)[nH]c1=O (stereo not drawn) | -13 | 6 | 40* | -1 | 8 | 6
SMILES | Vif inh | INS-1E GSIS act | dFosB act-1 | Bfl-1 A1 inh | Neddyl block | dFosB act-2
C[C@H]1CN([C@@H](C)CO)C(=O)Cc2cc(N(C)C)ccc2O[C@@H]1CN(C)C(=O)Nc1cccc2ccccc12 | x | -14 | x | x | x | x
CC1=CC2=NC(=O)/C(=C\c3cccn3CCOc3ccccc3C)C(=N)N2O1 | -3 | 1 | -3 | 0 | -23 | x
COc1ccc(/C=N/NC(=O)c2cccc([N+](=O)[O-])c2)cc1O | -9 | 19 | -7 | -2 | -43 | x
CCN(CC)C(=O)c1sc(NC(=O)c2ccoc2C)c(C(=O)OC)c1C | -6 | x | -15 | 0 | -1 | x
Cc1cccc(OCC(=O)NNC(=O)Nc2cccc(Cl)c2)c1C | 8 | x | 18* | 0 | 4 | 7
Cc1cc(C(=O)Nc2cccc(C(=O)O)c2)c(C)o1 | 2 | 0 | -2 | -9 | 8 | x
O=C(CCCl)Nc1nnc(SCC(=O)NC2CCCC2)s1 | -5 | 1 | 20* | 0 | 1 | 0
Cc1ccc(OCC(=O)Nc2ccc(N3CCCC3)cc2)cc1C | x | 4 | 10 | 1 | -3 | x
CCc1cccc(OCCOC(=O)CNS(=O)(=O)c2ccc(NC(C)=O)cc2)c1 | 1 | -27 | 56* | x | 10 | 3
O=C(NNC(=O)c1c(O)c2ccccc2[nH]c1=O)c1ccccc1 | -5 | 2 | 83* | -1 | 13 | 0
O=C(N/N=C/c1ccco1)c1cc(-c2ccc(Cl)cc2)n[nH]1 | 9 | 26 | 25* | 1 | 4 | 3
Cc1cc2nc(C)n(CCCNC(=O)Nc3cccc4ccccc34)c2cc1C | -15 | x | 53* | 0 | 10 | 2
CN(C)c1ccc2c(c1)[C@H]1C[C@H](CC(=O)NCc3ccc(-c4ccccc4)cc3)O[C@@H](CO)[C@H]1O2 | x | -16 | x | x | x | x
Cc1ccc(Sc2cc(Cl)nc(N)n2)cc1 | -5 | x | 58* | 0 | -3 | 3
CC(=O)c1cccc(NC(=O)Cn2cnc(S(=O)(=O)N3CCC(C)CC3)c2)c1 | 12 | x | 50* | 0 | -6 | 0
CCCC(C(=O)NC1CCCC1)N(C(=O)c1snc(C(N)=O)c1N)c1ccc(F)cc1 (stereo not drawn) | 8 | 10 | 24* | x | 31 | 2
CC(C)NC(=O)Nc1ccc2c(c1)C(=O)N([C@H](C)CO)C[C@H](C)[C@@H](CN(C)C(=O)Nc1cccc3ccccc13)OCCCC[C@H](C)O2 | x | -2 | x | x | x | x
CCn1c(SCc2ccc(C(=O)Nc3nccs3)cc2)nnc1-c1ccc(NC(C)=O)cc1 | -13 | x | -9 | 0 | 1 | x
C[C@H](CO)N1C[C@H](C)[C@@H](CN(C)Cc2ccc(-c3ccccc3)cc2)Oc2ccc(NC(=O)Nc3ccc4c(c3)OCO4)cc2CC1=O | x | 9 | x | x | x | x
Cc1ccc2cc3cc(C(=O)NCc4ccc5c(c4)OCO5)oc3nc2c1 | x | x | 56* | x | 37 | 3
COc1ccc(CNC2CCCc3ccccc32)c(OC)c1 (stereo not drawn) | 25 | x | -4 | 0 | -2 | x
COc1ccc(NC(=O)N(C)C[C@H]2OCCCC[C@H](C)Oc3ccc(NS(=O)(=O)c4ccc(C)cc4)cc3C(=O)N([C@@H](C)CO)C[C@H]2C)cc1 | x | -6 | x | x | x | x
